# ChEMBL document CHEMBL3988442, “University of Dundee, Small-Polar-MMV Screening Library” (2021)
# The whole screen tested about 48,000 compounds, of which about 13,000 (27%) showed an effect of 50% or more. The list shows a part of the results.
# System: Wolbachia pipientis
# Experiment: Anti-Wolbachia Cell-Based Screen
# Format: functional
# Parameters: scale not given: in the data most compounds retested in dose-response had high values
# Conditions: 5 µM
row,SMILES,Percent Effect [%]
1,CN(C)CCNc1ccc(-c2nc(COc3ccccc3)no2)cn1,-0.8633
2,CCC(O)C1CCN(C(=O)Nc2nc(-c3ccccc3)ns2)CC1 (stereo not drawn),-13.79
3,CN1C(=O)[C@H](OC(N)=O)[C@@H](C(=O)Nc2ccccc2)C12CCNCC2,104.3
4,CC(C)N1CC(C(=O)N2CCC(Oc3ccccc3Cl)CC2)CC1=O (stereo not drawn),-11.86
5,Brc1cc(CNCc2nnc3n2CCC3)cs1.Cl,-5.919
6,CCN1CC2(CC1=O)CN(C(=O)NC(C)C)CCN(C(=O)NC(C)C)C2,115.2
7,Cc1cnn(C2CCN(Cc3ccccc3)C2)c1N (stereo not drawn),-3.11
8,CCc1nc(CN2CCN(C(=O)c3cnccn3)CC2)cs1,-1.168
9,CCC(=O)N1CCCC1c1nccnc1Nc1nc(C)cc(C)n1 (stereo not drawn),4.912
10,N#Cc1ccc(Cl)cc1N1CCC(OC2CCOCC2)CC1,1.592
11,COc1ccc(-c2noc([C@@H]3C[C@@H](O)CN3C3CCOCC3)n2)cc1,13.77
12,NCC1Cc2cc(-c3cncc(C(=O)N4CCOCC4)n3)cc(Cl)c2O1 (stereo not drawn),-2.851
13,COCCCN1CCc2cncnc2C1,-3.846
14,COc1c(-c2ccc(O)cc2)oc2cc(O)cc(O)c2c1=O [ISOKAEMPFERIDE],3.468
15,COCCc1noc(CN2CCCC2c2c(C)nn(C)c2C)n1 (stereo not drawn),1.097
16,NC(=O)NCC1CCCCN1C(=O)c1ccc(Cl)s1 (stereo not drawn),6.082
17,CC(C)Nc1oc(-c2ccc(S(=O)(=O)N(C)C)o2)nc1C#N,118.4
18,Cc1ccc(CCNC(=O)N2CCC(Cc3cnn(C)c3)C2)cn1 (stereo not drawn),129.7
19,F[C@@H]1CN(CC2CC2)C[C@@H]1OCc1nc2ccccc2o1,-15.91
20,COCCOCC(=O)Nc1cc(C)ccc1F,111.1
21,CC(C)[C@H]1COC(=O)N1Cc1nccn1C(C)C,-0.6769
22,CSc1nccc(NCC2CNCCOC2)n1 (stereo not drawn),0.1221
23,CN(Cc1ccsc1)C(=O)CN1CCc2c(ncn2C)C1,-3.155
24,CN(C)C(=O)CN1CC[C@H]2CN(S(C)(=O)=O)C[C@@H]2C1=O.O=C(O)C(F)(F)F,-14.63
25,CNC(=O)COc1ccccc1CNC1CCc2nc(C)nn2C1 (stereo not drawn),-0.6489
26,CNc1nc(C(=O)N2CCCCC2c2ccc(CN(C)C)cc2)cs1 (stereo not drawn),-11.93

row,SMILES,Percent Effect [%]
1,CN(CCc1ccncc1)C(=O)c1sccc1OC(F)F,-13.92
2,CN1CC(=O)c2sc(NCCc3ccccc3)nc2C1,91.14
3,Cc1cccc2[nH]c(-c3cn(C4CCNCC4)nn3)nc12,-0.8234
4,CC(=O)c1csc(-c2csc(Cn3ccc(=O)[nH]c3=O)n2)c1,-9.484
5,O=C(O)C(F)(F)F.O=c1ccc2c([nH]1)CCC(NCc1ccc(F)cc1)C2 (stereo not drawn),112.4
6,CN(C)CCN(C)C1CCCN(C(=O)c2ccc(Cn3ccnc3)o2)C1 (stereo not drawn),-5.736
7,Cn1ccnc1-c1cnn(CC(=O)Nc2ccnn2C)c1,-5.253
8,O=C(CN1CCC2(CCCCC2)C1)NCC(F)(F)F,-17.09
9,CS(=O)(=O)N1CCc2[nH]cnc2C12CCN(C1CCOCC1)CC2,0.6109
10,Fc1cccc(-c2nnn3c2COC(CNc2ncccn2)C3)c1 (stereo not drawn),-1.841
11,Cc1nnc(SCCCNC(=O)c2ccc3c(c2)OCO3)s1,-1.096
12,CSC(C)C(=O)N1CCN(CC(C)(C)O)CC1 (stereo not drawn),-3.379
13,CC(C)(NC(=O)Nc1cnn(CC2CCCO2)c1)c1nccs1 (stereo not drawn),-5.14
14,CC(=O)c1cccc(NC(=O)Cn2cnc(-c3ccccc3)cc2=O)c1,-1.653
15,Cc1cc(CN2CCN(C(=O)CCc3cccc(F)c3F)CC2)on1,-11.44
16,Cc1ncc2c(n1)CN(Cc1nc(-c3cccs3)no1)CC2,104.1
17,Cn1nc2c(cc1=O)CN(Cc1nc(-c3cccs3)no1)CC2,-4.413
18,COc1ccc(-c2nccn2C[C@@H]2CCCN3CCCC[C@H]23)cc1,-24.08
19,COc1ccc(S(=O)(=O)N2CCOC(Cn3ccnc3)C2)cc1.Cc1ccc(S(=O)(=O)O)cc1 (stereo not drawn),106.9
20,CCc1nnc(C(C)N2CCC(NC(=O)C3CCCCC3)CC2)o1 (stereo not drawn),111.1
21,CCOC(=O)[C@@H]1[C@@H](OC)C(=O)N(C)C12CCN(C(=O)C(CC)CC)CC2,108.6
22,CC(C)(C)CN1CCCC(O)(CN2CCc3[nH]ncc3C2)C1=O (stereo not drawn),-1.805
23,CCc1nc(CN2CCCN(c3cnc4ccccc4n3)CC2)no1,-8.028
24,NC(=O)C1(CCCc2ccccn2)CCCN(Cc2ccncc2)C1 (stereo not drawn),119.7
25,O=C(O)C(F)(F)F.O=C([C@@H]1COC[C@H]2CN(C3CCOCC3)C[C@H]21)N1CCCO1,1.407
26,Cc1nc(C(=O)N2CCCC2c2cncc(CN3CCCC3)n2)co1 (stereo not drawn),62.39

row,SMILES,Percent Effect [%]
1,CCc1c(C(=O)N2CCN(c3ncccn3)CC2)cnn1C(C)(C)C,6.599
2,Cc1ccc(NCCCNC(=O)C2CC3(CCNCC3)CN2C)nc1 (stereo not drawn),-3.217
3,CCOc1ccc(Cl)cc1CCNC(=O)N1CCCC(CO)C1 (stereo not drawn),2.242
4,O=C(c1cc(CC2(NC3CCCCC3)COC2)no1)N1CCCCC1,6.649
5,CCn1ccc(NC(=O)CCc2c(C)noc2C)n1,94.65
6,O=C(CCn1ccnc1)N1CC[C@@H](c2ccc3ccccc3c2)[C@H](O)C1,3.256
7,Cc1cccc(C(C)CNC(=O)N2CCC3(C2)OCCO3)c1 (stereo not drawn),-6.289
8,CC(C)CS(=O)(=O)Nc1ccc2c(c1)OCC(C)(C)C(=O)N2C,141.6
9,CNC(=O)C(C)CN(C)C(=O)Nc1cc(-n2cccc2)ccc1F (stereo not drawn),4.281
10,O=C(C1CNCCN1C(=O)CCc1cccnc1)N1CCOCC1 (stereo not drawn),99.11
11,CC(=O)N1CCCN(C(=O)NC(C)c2ccc(C)o2)CC1 (stereo not drawn),-7.479
12,Cn1cc(C2(C)CN(Cc3ccc(Cl)c(F)c3)CCO2)cn1 (stereo not drawn),-1.471
13,O=C(c1ccsc1)N1CCC(c2nnc(C3CC3)o2)CC1,116.7
14,COc1ccccc1C1CNC(=O)c2nc(-c3ncc[nH]3)[nH]c2C1 (stereo not drawn),-17.95
15,Cc1ccc(-n2nnc(C(=O)NC(C)C)c2C2CC2)cc1,124.2
16,COc1ccnc(N2CCN(C(=O)NCc3ccc(C)s3)CC2)n1,-6.706
17,N#Cc1cccc(C(=O)N2CCc3c(COCC4CC4)cncc3C2)c1.O=C(O)C(F)(F)F,-0.2698
18,CCc1noc(C2CCCCN2C(=O)c2ccoc2C)n1 (stereo not drawn),16.06
19,CCN(CCC#N)Cn1ncc2cn(-c3ccccc3)nc2c1=O,15.78
20,Cc1nc(CN2C[C@H]3C[C@H](C(=O)NCC4CC4)N(C)[C@H]3C2)cs1.O=C(O)C(F)(F)F.O=C(O)C(F)(F)F.O=C(O)C(F)(F)F,116.2
21,CC(=O)N[C@H](C)c1c(-c2ccc(Cl)cc2)noc1C(=O)O,-1.378
22,N#Cc1ccc(-c2nnc(CSCCN3CCOCC3)o2)cc1,-12.22
23,CCN(c1ccc(C(=O)Nc2c(C)nn(C(C)C)c2C)cc1)C(C)C,-6.116
24,O=C(CS(=O)(=O)c1ccccc1Cl)NC1CCCCNC1=O (stereo not drawn),7.591
25,Cc1ncoc1C(=O)N1CCn2c(COCC3CC3)cnc2C1C (stereo not drawn),-11.18
26,O=C(c1ccco1)N1CCC2(CC1)C(=O)NCCN2CC1CC1,0.967

row,SMILES,Percent Effect [%]
1,Cc1nccn1C1CCCN(C(=O)c2cccc(S(C)(=O)=O)c2)C1 (stereo not drawn),94.78
2,Cc1ccc(C(=O)NS(C)(=O)=O)cc1S(C)(=O)=O,-7.611
3,N#CCC(=O)NCc1nnc2n1CCN(Cc1ccsc1)C2,-8.086
4,COCCn1nc(C(=O)N(C)Cc2ccc3ccccc3c2)ccc1=O,98.47
5,CC(C)c1ncc2c(n1)CN(CC1CCCCO1)CC2 (stereo not drawn),-13.54
6,O=C(Nc1ccccc1OC(F)(F)F)C1CCS(=O)(=O)C1 (stereo not drawn),4.045
7,CCc1cc(CNC(=O)Nc2cc(F)ccc2N2CCCCC2)on1,-38
8,CC(C)N1CCCC(c2cc(C(F)(F)F)nc3nccn23)C1 (stereo not drawn),97.97
9,Cc1ccc(CNC(=O)NCc2cccnc2N(C)C)s1,-3.895
10,CCOCc1ccccc1NC(=O)NCC(C)(O)c1ccsc1 (stereo not drawn),-1.013
11,CC(C)C(C)NC(=O)Nc1ccc(CC(N)=O)cc1 (stereo not drawn),98.71
12,CCOc1cc(CNCc2ncc[nH]2)c(Cl)cc1OC(C)C,-9.365
13,CC(C)OCCC(=O)N(C)CCCc1cc(-c2ccccc2)no1,2.535
14,COc1ccc2c(c1)CCCN(C(C)C(=O)NC(C)C)C2 (stereo not drawn),-4.844
15,COCCN1CCC(CN(CC2CCCO2)C(=O)CCC(F)(F)F)CC1 (stereo not drawn),140.7
16,Br.Cc1cc(C)c(N(CC(O)CNCc2ccccc2)S(C)(=O)=O)c(C)c1 (stereo not drawn),104.6
17,COc1ccc(OCCNC(=O)c2ccc3c(=O)[nH][nH]c(=O)c3c2)cc1,4.909
18,CC(=O)N1C[C@@H](F)[C@@H](OCc2nc3ccccc3o2)C1,-12.47
19,Cc1ccc(NC2CCN(C(=O)c3ccsc3)CC2)nn1,-4.871
20,COCc1cc(NCCc2ccc(F)cc2)n2nccc2n1,-0.9559
21,CC(=O)N1CCN([C@@H]2CC[C@@H](NC(=O)c3ccc(C)nc3)[C@H]2O)CC1,126.1
22,NC(=O)CSCCC(=O)NCC1CC1,101.8
23,CC(C)N(C(=O)Cn1c(-c2ccco2)cc2cccnc21)C(C)C.Cl,129.4
24,COc1cc(S(=O)(=O)N2C[C@@H](C)[C@@](C)(O)C2)c(C)cc1C,-12.13
25,O=C1CCC2(CCCN(c3ncc(F)cn3)CC2)N1CC1CC1 (stereo not drawn),-5.991
